# “And” between values parts separate entries of the source, which are not always exact repeats. Identical values can stand only once. A number with no mark means an inactive call. Inconclusive results are not listed. A call without a number means that no potency is given here. The source made the active and inactive calls. The call rests on the fitted dose curve; in most records, active means well fitted curve in the direction sought with a large enough effect in the repeat runs; inconclusive means weak or mixed curves; inactive means no such curve, though single readings can be large; an effect the other way counts as inactive or inconclusive.
# Tests used:
# [1] = A CellTox Green Cytotoxicity Assay to monitor cytotoxicity in HEK293 cells - 40 hour (AID 1224871); further: nearly all actives have a fitted effect of over 45% in size; further: potency means the concentration at half of the fitted maximal effect
# How it was run: (§1)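 Fluorescence intensity, read at 0, 8, 16, 24, 32 and 40 h of compound treatment, reflected dye binding to DNA of dead HEK293 cells; compounds (23 nL, DMSO) were added 5 h after plating cells with reagent.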
# [2] = qHTS RealTime-Glo MT Cell Viability Assay in HEK293 cells - 16 hour (AID 1224872); further: top concentration of the series differs between compounds; nearly all actives have a fitted effect of over 50% in size
# How it was run: (§2)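 HEK293 cells were seeded at 600 cells/well together with NanoLuc luciferase and cell-permeant prosubstrate, preincubated 5 h at 37 C/5% CO2, then given compound in DMSO by pintool. Luminescence from viable-cell prosubstrate reduction was read repeatedly over 40 h.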
# [3] = qHTS RealTime-Glo MT Cell Viability Assay in HepG2 cells - 8 hour (AID 1224873); further: nearly all actives have a fitted effect of over 55% in size
# How it was run: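 Real-time viability: cells seeded at 600 per well together with NanoLuc and cell-permeant prosubstrate, compounds added after 5 h incubation. Luminescence tracked at 0, 8, 16, 24, 32 and 40 h of exposure.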
# [4] = qHTS RealTime-Glo MT Cell Viability Assay in HEK293 cells - 40 hour (AID 1224874); conditions: RealTime-Glo luminescence; max response: hits give low values; further: nearly all actives have a fitted effect of over 50% in size
# How it was run: (§3)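 Viable HEK293 cells reduce a cell-permeant prosubstrate; the product diffuses out and is consumed by NanoLuc in the medium to give light. Compounds went in after a 5 h incubation and plates were read over the treatment course.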
# [5] = A CellTox Green Cytotoxicity Assay to monitor cytotoxicity in HEK293 cells - 24 hour (AID 1224875); further: nearly all actives have a fitted effect of over 45% in size; further: potency means the concentration at half of the fitted maximal effect
# How it was run: as §1
# [6] = A CellTox Green Cytotoxicity Assay to monitor cytotoxicity in HepG2 cells - 16 hour (AID 1224876); further: nearly all actives have a fitted effect of over 45% in size; further: potency means the concentration at half of the fitted maximal effect
# How it was run: (§4)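 Using 1536-well format, dye-containing HepG2 suspension was seeded, allowed 5 h at 37 C/5% CO2, dosed by pintool with compounds, positive and negative controls, and imaged for fluorescence across 40 h.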
# [7] = qHTS RealTime-Glo MT Cell Viability Assay in HepG2 cells - 32 hour (AID 1224877); further: nearly all actives have a fitted effect of over 55% in size
# How it was run: (§5)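 HepG2 cells were seeded at 600 cells/well together with NanoLuc luciferase and a cell-permeant prosubstrate, preincubated 5 h at 37 C/5% CO2, then pin-dosed with compounds in DMSO. Nonlytic luminescence from viable cells was read at each time point.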
# [8] = A CellTox Green Cytotoxicity Assay to monitor cytotoxicity in HepG2 cells - 24 hour (AID 1224878); further: nearly all actives have a fitted effect of over 45% in size; further: potency means the concentration at half of the fitted maximal effect
# How it was run: as §4
# [9] = A CellTox Green Cytotoxicity Assay to monitor cytotoxicity in HepG2 cells - 40 hour (AID 1224879); further: nearly all actives have a fitted effect of over 40% in size; further: potency means the concentration at half of the fitted maximal effect
# How it was run: as §4
# [10] = qHTS RealTime-Glo MT Cell Viability Assay in HEK293 cells - 0 hour (AID 1224880)
# How it was run: as §3
# [11] = A CellTox Green Cytotoxicity Assay to monitor cytotoxicity in HEK293 cells - 32 hour (AID 1224881); further: nearly all actives have a fitted effect of over 40% in size; further: potency means the concentration at half of the fitted maximal effect
# How it was run: as §1
# [12] = A CellTox Green Cytotoxicity Assay to monitor cytotoxicity in HepG2 cells - 0 hour (AID 1224882); further: nearly all actives have a fitted effect of over 35% in size; further: potency means the concentration at half of the fitted maximal effect
# How it was run: as §4
# [13] = A CellTox Green Cytotoxicity Assay to monitor cytotoxicity in HepG2 cells - 32 hour (AID 1224883); further: nearly all actives have a fitted effect of over 50% in size; further: potency means the concentration at half of the fitted maximal effect
# How it was run: as §4
# [14] = A CellTox Green Cytotoxicity Assay to monitor cytotoxicity in HEK293 cells - 8 hour (AID 1224884); further: nearly all actives have a fitted effect of over 35% in size; further: potency means the concentration at half of the fitted maximal effect
# How it was run: as §1
# [15] = qHTS RealTime-Glo MT Cell Viability Assay in HepG2 cells - 16 hour (AID 1224885); further: nearly all actives have a fitted effect of over 50% in size
# How it was run: as §5
# [16] = qHTS RealTime-Glo MT Cell Viability Assay in HEK293 cells - 24 hour (AID 1224886)
# How it was run: as §2
# [17] = qHTS RealTime-Glo MT Cell Viability Assay in HEK293 cells - 8 hour (AID 1224887)
# How it was run: as §3
# [18] = A CellTox Green Cytotoxicity Assay to monitor cytotoxicity in HEK293 cells - 16 hour (AID 1224888); further: nearly all actives have a fitted effect of over 35% in size; further: potency means the concentration at half of the fitted maximal effect
# How it was run: as §1
# [19] = qHTS RealTime-Glo MT Cell Viability Assay in HepG2 cells - 0 hour (AID 1224889); further: nearly all actives have a fitted effect of over 50% in size
# How it was run: as §5
# [20] = A CellTox Green Cytotoxicity Assay to monitor cytotoxicity in HepG2 cells - 8 hour (AID 1224890); further: nearly all actives have a fitted effect of over 45% in size; further: potency means the concentration at half of the fitted maximal effect
# How it was run: as §4
SMILES,Potency [1],Potency [2],Potency [3],max response [4],Potency [5],Potency [6],Potency [7],Potency [8],Potency [9],outcome [10],Potency [11],Potency [12],Potency [13],Potency [14],Potency [15],Potency [16],Potency [17],Potency [18],outcome [19],Potency [20]
O=C(NCNC(=O)NC1C(=O)NC(=O)N1CO)NC1C(=O)NC(=O)N1CO (stereo not drawn),inactive,inactive,inactive,4.4%,inactive,inactive,inactive,inactive,inactive,inactive,inactive,inactive,inactive,inactive,inactive,inactive,inactive,inactive,inactive,inactive
CC(Oc1cc(Cl)c(Cl)cc1Cl)C(=O)O (stereo not drawn),inactive,inactive,inactive,3.67%,inactive,inactive,inactive,inactive,inactive,inactive,inactive,inactive,inactive,inactive,inactive,inactive,inactive,inactive,inactive,inactive
COc1ccc(C(O)(c2cncnc2)C2CC2)cc1 (stereo not drawn),inactive,inactive,inactive,0.605%,inactive,inactive,inactive,inactive,inactive,inactive,inactive,inactive,inactive,inactive,inactive,inactive,inactive,inactive,inactive,inactive
c1ccc2sc(SNC3CCCCC3)nc2c1,inactive,inactive,inactive,-0.932% and 2.76%,inactive,inactive,inactive,inactive,inactive,inactive,inactive,inactive,inactive,inactive,inactive,inactive,inactive,inactive,inactive,inactive
ClCc1ccccc1Cl,inactive,inactive,inactive,-3.09%,inactive,inactive,inactive,inactive,inactive,inactive,inactive,inactive,inactive,inactive,inactive,inactive,inactive,inactive,inactive,–
COC(=O)C1(O)c2ccccc2-c2ccccc21,inactive,inactive,inactive,-22.2%,inactive,inactive,inactive,inactive,inactive,inactive,inactive,inactive,inactive,inactive,inactive,inactive,inactive,inactive,inactive,inactive
O=C(N/N=C/c1ccc([N+](=O)[O-])o1)c1cc([N+](=O)[O-])cc([N+](=O)[O-])c1O,inactive,inactive,inactive,8.45%,inactive,inactive,inactive,inactive,inactive,inactive,inactive,inactive,inactive,inactive,inactive,inactive,inactive,inactive,inactive,inactive
COCc1cnc(C2=NC(C)(C(C)C)C(=O)N2)c(C(=O)O)c1 (stereo not drawn),inactive,inactive,inactive,9.64%,inactive,inactive,inactive,inactive,inactive,inactive,inactive,inactive,inactive,inactive,inactive,inactive,inactive,inactive,inactive,–
CC(CC(C(N)=O)(c1ccccc1)c1ccccc1)N(C)C (stereo not drawn),inactive,inactive,inactive,3.65%,inactive,inactive,inactive,inactive,inactive,inactive,inactive,inactive,inactive,inactive,inactive,inactive,inactive,inactive,inactive,–
Cc1ncc(C[n+]2csc(CCO)c2C)c(N)n1,inactive,inactive,inactive,-4.98%,inactive,inactive,inactive,inactive,inactive,inactive,inactive,inactive,inactive,inactive,inactive,inactive,inactive,inactive,inactive,–
C[C@H](N)[C@H](O)c1ccc(O)c(O)c1,10.7 µM (active),inactive,inactive,-2.61%,19 µM (active),23.9 µM (active),inactive,23.9 µM (active),23.9 µM (active),inactive,19 µM (active),26.8 µM (active),21.3 µM (active),19 µM (active),inactive,inactive,inactive,21.3 µM (active),inactive,26.8 µM (active)
CCCC1CCCCN1 (stereo not drawn),inactive,inactive,inactive,5.87%,inactive,inactive,inactive,inactive,inactive,inactive,inactive,inactive,inactive,inactive,inactive,inactive,inactive,inactive,inactive,inactive
Cc1ccc2c(C)cccc2c1,inactive,inactive,inactive,4.4%,inactive,inactive,inactive,inactive,inactive,inactive,inactive,inactive,inactive,inactive,inactive,inactive,inactive,inactive,inactive,–
CN[C@@H](C)[C@H](O)c1ccccc1,inactive,inactive,inactive,1.2%,inactive,inactive,inactive,inactive,inactive,inactive,inactive,inactive,inactive,inactive,inactive,inactive,inactive,inactive,inactive,–
O=C(Cc1ccccc1)OCCc1ccccc1,inactive,inactive,inactive,2.91%,inactive,inactive,inactive,inactive,inactive,inactive,inactive,inactive,inactive,inactive,inactive,inactive,inactive,inactive,inactive,–
CCOC(=O)NC(O)C(Cl)(Cl)Cl (stereo not drawn),inactive,inactive,inactive,7.58%,inactive,inactive,inactive,inactive,inactive,inactive,inactive,inactive,inactive,inactive,inactive,inactive,inactive,inactive,inactive,inactive
Clc1ccc(Cl)c(Cl)c1,inactive,inactive,inactive,-1.09% and 2.8%,inactive,inactive,inactive,inactive,inactive,inactive,inactive,inactive,inactive,inactive,inactive,inactive,inactive,inactive,inactive,inactive
CCCN(CCC)c1c([N+](=O)[O-])cc(C(C)C)cc1[N+](=O)[O-],inactive,inactive,inactive,9.58%,inactive,inactive,inactive,inactive,inactive,inactive,inactive,inactive,inactive,inactive,inactive,inactive,inactive,inactive,inactive,–
CN(C1CCCCC1)C1CCCCC1,inactive,inactive,inactive,-2.03%,inactive,inactive,inactive,inactive,inactive,inactive,inactive,inactive,inactive,inactive,inactive,inactive,inactive,inactive,inactive,–
CC(C)(C)OOC(C)(C)CCC(C)(C)OOC(C)(C)C,inactive,inactive,inactive,9.43%,inactive,inactive,inactive,inactive,inactive,inactive,inactive,inactive,inactive,inactive,inactive,inactive,inactive,inactive,inactive,inactive
OCCSSCCO,inactive,inactive,inactive,3.99%,inactive,inactive,inactive,inactive,inactive,inactive,inactive,inactive,inactive,inactive,inactive,inactive,inactive,inactive,inactive,inactive
O=[N+]([O-])O[C@H]1CO[C@H]2[C@@H]1OC[C@H]2O[N+](=O)[O-],inactive,inactive,inactive,6.05%,inactive,inactive,inactive,inactive,inactive,inactive,inactive,inactive,inactive,inactive,inactive,inactive,inactive,inactive,inactive,inactive
CCOC(=O)c1cncn1C(C)c1ccccc1 (stereo not drawn),inactive,inactive,inactive,3.04%,inactive,inactive,inactive,inactive,inactive,inactive,inactive,inactive,inactive,inactive,inactive,inactive,inactive,inactive,inactive,–
FC(F)OC(F)(F)C(F)Cl (stereo not drawn),inactive,inactive,inactive,8.01%,inactive,inactive,inactive,inactive,inactive,inactive,inactive,inactive,inactive,inactive,inactive,inactive,inactive,inactive,inactive,–
C[C@]12C=CC3=C4CCC(=O)C=C4CC[C@H]3[C@@H]1CC[C@@H]2O,inactive,inactive,inactive,-25.8%,inactive,inactive,inactive,inactive,inactive,inactive,inactive,inactive,inactive,inactive,inactive,inactive,inactive,inactive,inactive,–
